Measured values as given in ChEMBL document CHEMBL3988442, “University of Dundee, Small-Polar-MMV Screening Library” (2021).
Among all 68,000 compounds or so, about 25 (0.04%) showed an effect of 50% or more. Shown is part of a subset that was picked to be rich in strong results.

biological target: T1, Methionyl-tRNA synthetase, putative (Leishmania donovani (strain BPK282A1)) (UniProt E9BF75); assay: Leishmania donovani Methionine tRNA synthetase (LdMetRS):v6. Primary screen assay; format: functional; set-up: conc 80 nM, time 150 minutes
T1 sequence (whole entry): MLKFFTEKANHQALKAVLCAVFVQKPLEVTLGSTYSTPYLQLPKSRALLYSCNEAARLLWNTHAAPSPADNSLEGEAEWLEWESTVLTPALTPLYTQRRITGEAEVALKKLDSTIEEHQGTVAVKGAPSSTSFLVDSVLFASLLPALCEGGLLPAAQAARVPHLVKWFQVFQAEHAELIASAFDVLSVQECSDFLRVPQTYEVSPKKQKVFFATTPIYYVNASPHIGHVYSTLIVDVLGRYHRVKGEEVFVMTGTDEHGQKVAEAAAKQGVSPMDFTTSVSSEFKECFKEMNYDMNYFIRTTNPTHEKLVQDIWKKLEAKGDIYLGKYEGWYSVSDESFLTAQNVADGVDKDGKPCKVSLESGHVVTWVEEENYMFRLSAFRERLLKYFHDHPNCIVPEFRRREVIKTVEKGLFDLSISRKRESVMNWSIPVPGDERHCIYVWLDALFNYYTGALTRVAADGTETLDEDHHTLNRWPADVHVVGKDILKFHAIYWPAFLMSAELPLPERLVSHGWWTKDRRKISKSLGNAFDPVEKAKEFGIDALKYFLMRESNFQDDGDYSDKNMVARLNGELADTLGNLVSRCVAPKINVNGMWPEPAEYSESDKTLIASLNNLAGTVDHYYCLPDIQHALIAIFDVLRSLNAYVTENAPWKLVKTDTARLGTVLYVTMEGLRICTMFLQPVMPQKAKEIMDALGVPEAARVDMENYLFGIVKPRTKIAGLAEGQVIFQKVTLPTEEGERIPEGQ

| SMILES | inhibition |
| --- | --- |
| COc1ccc(CN2CCO[C@H]3[C@H](OCCN4CCCC4)CC[C@@H]32)cc1 | 6.3% |
| CS(=O)(=O)NC[C@H]1OC[C@H]2CN(Cc3ccsc3)CC[C@H]21 | 17.8% |
| O=C1OCCN1CC(=O)N1C[C@H]2CC[C@@H]1CN(C(=O)c1ccccc1)C2 | 10.6% |
| O=C1[C@H]2CC[C@H](CN(C3CCOCC3)C2)N1Cc1cscn1 | 8.93% |
| c1ccc(CN2C[C@H]3CC[C@@H]2CN(Cc2nnc(C4CC4)o2)C3)cc1 | 12.8% |
| CC(C)=CCN1C[C@@H]2CN(C(=O)c3cnccc3C)C[C@]2(C(=O)O)C1 | 8.52% |
| O=C(CCn1cc(Cl)cn1)N1C[C@@H]2CC[C@H](C1)N(Cc1ccccn1)C2 | 15.8% |
| Cc1cccc2nc(C(=O)N3CCCC[C@]4(C)NC(=O)CC[C@H]34)cn12 | 13.5% |
| CC1CCN(c2ccc(C(=O)N3CCCC3c3ccc[nH]3)cn2)CC1 (stereo not drawn) | 78.5% |
| CCN1C[C@H]2[C@@H](C1)N(S(=O)(=O)c1ccccc1F)CC[C@H]2OC | 18.4% |
| Cc1ccc(N2CCO[C@H]3CN(C(=O)c4cccc(C)n4)C[C@H]32)nn1 | 5.75% |
| Cc1nc(CN2C[C@@H]3CCCO[C@@H]3[C@H](NC(=O)CC3CC3)C2)cs1 | 12.6% |
| N#Cc1ccccc1CN1C[C@@H]2CC[C@H](C1)N(CC1CCC1)C2=O | 19.4% |
| CN(C)CCNC(=O)c1ccc2ccc(N(C)CC3CC3)n2c1 | 25.3% |
| CCc1[nH]c2c(CNc3cncc(C(=O)OC)n3)cc(C)cc2c1C | 123% |
| O=C(NC1CC1)N1C[C@@H]2CCN(C(=O)c3cscn3)[C@@H]2C1 | 0.546% |
| Cc1nc(CN2C(=O)C[C@@H]3[C@@H]2CCN3S(=O)(=O)C2CC2)cs1 | 11.7% |
| C1CC(CN2C[C@H]3CC[C@@H]2CN(Cc2nnc(C4CC4)o2)C3)C1 | 9.96% |
| Cc1ncc(CN2CCOC(CNc3cccnn3)C2)s1 (stereo not drawn) | 13.2% |
| CCS(=O)(=O)CCNC(=O)[C@@]12CNC[C@@H]1CN(C1CCCC1)C2 | 6.92% |
| c1cc2c(cc1CN1CC[C@H]3[C@H]1CCN3CC1CC1)OCO2 | 5% |
| COc1cc(CN2CCN(CC3CC3)[C@@H]3CS(=O)(=O)C[C@@H]32)cc(OC)c1 | 7.26% |
| Cc1nonc1CC(=O)N1C[C@@H]2CC[C@H](C1)N(Cc1ccccc1)C2=O | 6.88% |
| CCn1cnnc1CCNC(=O)CCNC(=O)c1ccccc1F | 17.3% |
| COc1cccc(NC(=O)N2CC[C@@H]3CN(C)S(=O)(=O)[C@@H]3CC2)c1 | -1.1% |
| CNC(=O)[C@H]1C[C@@H]2CN(Cc3ccccc3)C[C@H]1O2 | 15.9% |
| Cc1ccccc1C(=O)N1C[C@@H]2CCN(c3cccnc3)C[C@@H]2C1 | 10.5% |
| O=C(N[C@@H]1CN(c2ncccn2)[C@@H]2CCCO[C@@H]21)c1cscn1 | 13.6% |
